# JMJD2A Tudor: qHTS Assay for Inhibitors of JMJD2A-Tudor Domain; actives 4.4% (n = 390,000); AlphaScreen JMJD2A-Tudor / H3K4me3 peptide binding; Potency, µM (series often up to 114 µM), for the others: top-dose activity change, negative = inhibition, most hits filed as inhibitors; also: % is scaled to controls: 0 for no effect and ±100 for the full control effect; nearly all actives have a fitted effect of over 50% in size
# BAZ2B inh: qHTS Assay for Inhibitors of BAZ2B. Bromodomain adjacent to zinc finger domain protein 2B (Homo sapiens), Q9UIF8. actives 4.4% (n = 360,000). Potency, µM (doses to about 114 µM), without a hit: top-dose activity change, negative = inhibition, most hits filed as inhibitors. AlphaScreen BAZ2B-H3K14Ac peptide displacement. AID 504333, 2011; also: % is scaled to controls: 0 for no effect and ±100 for the full control effect; nearly all actives have a fitted effect of over 60% in size
#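 AlphaScreen displacement: compounds (up to 110uM) incubated 30 min at room temperature with a preformed 50 nM BAZ2B/50 nM biotinylated H3K14Ac peptide complex in PBS pH 7.4 with Tween-20. Donor and acceptor beads at 10 ug/mL final added, 20 min light-protected before reading.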
# G9a block: qHTS Assay for Inhibitors of Histone Lysine Methyltransferase G9a; G9a H3K9 monomethylation, AlphaScreen, 2 h; actives 8.8% (n = 350,000); Potency, µM (titrated, usually from 102 µM), inactives show top-dose activity, negative = inhibition, most hits filed as inhibitors; AID 504332, 2011; also: % is scaled to controls: 0 for no effect and ±100 for the full control effect; nearly all actives have a fitted effect of over 75% in size
#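 Compounds were preincubated with 20 nM G9a for 15 min, after which biotinylated H3K9 peptide (500 nM) and SAM (20 uM) started a 2 h room-temperature reaction. Monomethylated product was quantified by antibody-based AlphaScreen chemiluminescence.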
# HP1b chromo inh: HTS for Inhibitors of HP1-beta Chromodomain Interactions with Methylated Histone Tails. AlphaScreen HP1-beta / biotin-H3K9me3 peptide binding. Potency, µM (doses to about 114 µM), for the others: at the highest dose activity change, negative = inhibition, hits mostly inhibitors. actives 0.56% (n = 390,000). AID 540317, 2011; also: nearly all actives have a fitted effect of over 70% in size
#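 HP1-beta protein (50 nM final) preincubated 30 min at room temperature with biotinylated H3(1-18)K9me3 peptide (50 nM) in PBS pH 7.4, 0.01% Tween-20, then compound added for 30 min. AlphaScreen streptavidin donor/nickel chelate acceptor beads (10 ug/mL final), 30 min dark, luminescence read.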
# L3MBTL1 block: qHTS Assay for the Inhibitors of L3MBTL1; AlphaScreen L3MBTL1–H3K9me1 peptide binding; Potency, µM (series often up to 57.1 µM), for inactives: at the top dose activity, negative = inhibition, usual class: inhibitors; actives 0.66% (n = 230,000); Lethal(3)malignant brain tumor-like protein 1 (Homo sapiens), Q9Y468; also: % is scaled to controls: 0 for no effect and ±100 for the full control effect; nearly all actives have a fitted effect of over 60% in size
# Target sequence (Q9Y468 whole entry, looked up): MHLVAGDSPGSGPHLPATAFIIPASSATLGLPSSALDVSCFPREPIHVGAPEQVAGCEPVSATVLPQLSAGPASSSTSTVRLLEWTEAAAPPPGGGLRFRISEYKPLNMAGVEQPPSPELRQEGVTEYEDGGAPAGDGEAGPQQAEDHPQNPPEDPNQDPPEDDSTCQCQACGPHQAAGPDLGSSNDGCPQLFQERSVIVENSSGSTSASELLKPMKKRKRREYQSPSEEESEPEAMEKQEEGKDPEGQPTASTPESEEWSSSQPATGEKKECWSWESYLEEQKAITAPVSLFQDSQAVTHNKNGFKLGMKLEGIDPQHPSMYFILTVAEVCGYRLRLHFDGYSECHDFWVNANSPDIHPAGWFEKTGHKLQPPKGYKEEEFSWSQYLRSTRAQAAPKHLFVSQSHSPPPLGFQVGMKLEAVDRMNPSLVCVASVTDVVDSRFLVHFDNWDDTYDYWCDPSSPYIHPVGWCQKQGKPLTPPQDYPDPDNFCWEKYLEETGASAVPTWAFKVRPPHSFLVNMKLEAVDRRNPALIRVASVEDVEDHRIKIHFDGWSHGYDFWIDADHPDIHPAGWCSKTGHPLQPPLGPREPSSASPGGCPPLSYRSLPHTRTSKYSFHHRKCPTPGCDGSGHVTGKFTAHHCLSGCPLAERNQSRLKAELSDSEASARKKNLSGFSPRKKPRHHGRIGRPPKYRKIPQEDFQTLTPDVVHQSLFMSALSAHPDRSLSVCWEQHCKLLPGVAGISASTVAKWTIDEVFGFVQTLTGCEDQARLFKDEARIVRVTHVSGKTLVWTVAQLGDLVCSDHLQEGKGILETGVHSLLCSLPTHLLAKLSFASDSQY
#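 First, the protein-peptide complex forms for 30 min at room temperature (L3MBTL1 50 nM, biotinylated H3K9me1 peptide 75 nM). Next, compounds are pin-transferred and incubated 30 min. Finally, AlphaScreen beads are added and read after 30 min.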
# The depositor's hits bear a star; ? = inconclusive; . = no result shown; ! = not confirmed by another sample; [ ] = another dose, or the depositor's remark. Shown are actives, neighbours in structure and some others; about 11% of the full set was active somewhere. Calls follow the shape of the dose curve; as a rule, active = well fitted inhibition curve with a large enough effect; inconclusive = small, poorly fitted or top-dose-only effect; inactive = no such curve, though single readings can be large or run the other way. Potency is read from the fitted curve at half-maximal effect.
SMILES,JMJD2A Tudor,BAZ2B inh,G9a block,HP1b chromo inh,L3MBTL1 block
CCN1/C(=C/C=C/C=C/c2sc3ccccc3[n+]2CC)Sc2ccccc21,.,11µM*,28µM*,.,?
CC(=O)N1CCN(c2ccc(S(=O)(=O)N3CCOCC3)cc2[N+](=O)[O-])CC1,-14%,.,.,18%[57 µM],3%
CC(C(=O)Nc1ccccc1C(F)(F)F)n1nnc2sc3c(c2c1=O)CCCC3 (stereo not drawn),-20%,-17%,14µM*,-3%,.
CCOc1cc(C2C(C(=O)OC)=C(C)NC3=C2C(=O)c2ccccc23)c(Br)cc1OC (stereo not drawn),-26%,-26%,-8%[59 µM],-12%,.
CC(C)(C)N(CC#CCC(O)(c1ccccc1)c1ccccc1)CCO,22µM*,79µM*,8.9µM*,-11%,0%
COc1cc(-c2nnc3n(CCc4ccccc4)c(=O)c4ccccc4n23)cc(OC)c1OC,0%,7%,18µM*,16%,-2%
CC1CCN(CCNC(=S)Nc2ccc(Cl)cc2)CC1,-7%[57.1 µM],1%,45µM*,36%,-3%
CCOC(=O)CN(C(=O)CSc1nnc(-c2ccncc2)n1CCCN(C)C)c1ccccc1,?,50µM*,2.8µM*,?,3%[11.4 µM]
Clc1ccc(OCc2nnc(SCc3nc4ccccc4[nH]3)n2Cc2ccco2)cc1,?,-31%,40µM*,-8%,-2%
CCC(Sc1nc(-c2ccccc2)cc(=O)[nH]1)C(=O)O (stereo not drawn),-18%,3%,1%[59 µM],18%,-1%
O=C(N/N=C/C(Br)=C/c1ccccc1)c1ccccc1F,-27%,-16%,-41%,21%,.
COc1ccc(/C=N/n2c(-c3ccc(C)cc3)n[nH]c2=S)cc1OC,7.9µM*,-6%,0.4µM*,28%,1%
Cc1c(Cl)cccc1NC(=O)Nc1ccc2snnc2c1,11%,-5%,4%[59 µM],42%,.
S=C(NCCc1ccccc1)Nc1cccc2cnccc12,-30%,?,50µM*,-8%,-9%
O=C(CSc1nnc2[nH]c(=O)cc(-c3ccccc3)n12)Nc1ccc(OC(F)(F)F)cc1,-28%,4%,?,58%,.
COc1ccccc1OCCn1c(=S)[nH]c2ccccc21,?,1%,8.9µM*,1%,-6%
CCN(Cc1ccccc1)S(=O)(=O)c1ccc(C(=O)N(CCCN(C)C)c2nc3cc4c(cc3s2)OCO4)cc1,56µM*,25µM*,.,-12%,.
Cc1nc(-c2ccccc2)sc1C(=O)O,?,-23%,?,-9%,-1%
COc1cccc(-c2cc(C(=O)NCCCn3ccnc3)c3ccccc3n2)c1,-23%,?,3.2µM*,14%,-8%
COc1cc(OC)cc(Oc2ccc(S(=O)(=O)N3CCCCC3)cc2[N+](=O)[O-])c1,?,-27%,79µM*,-15%,.
BrC(=C\c1ccccc1)/C=N/n1cnnc1,-7%,-3%,16%,22%,-15%
C=CCn1c(NC(=O)CC)c(C(=O)OCC)sc1=S,-3%[57.1 µM],?,45µM*,-1%,.
COc1ccc(C(=O)OC/C(O)=C(\C#N)c2nc3ccccc3[nH]2)cc1S(=O)(=O)N1CCOCC1,-10%,2%,79µM*,30%,9%
CCn1c(=O)n(-c2ccc(F)c(Cl)c2)c(=O)c2sc3ccccc3c21,-5%,-11%,6%[59 µM],29%,.
Cc1ccccc1C(=O)Nc1ccccc1N1CCN(C(=O)c2ccccc2)CC1,-14%,-23%,51%,31%,.
Cc1nc(NC(=O)CN2CCOCC2)sc1C(=O)N(C)C,16µM*,-20%,?,18%,4%

# Screening data as filed in PubChem BioAssay.
